Source: PubChem
HT1080 IDH1KD tx – toxicity to HT-1080 IDH1 knockdown cells (counter line); Potency, µM (series often up to 46.1 µM), without a hit: at the highest dose activity, negative = toxicity, hits mostly cytotoxic; 360,000 compounds, 2% hits; AID 686971; HT-1080 IDH1 knockdown viability, ATP luminescence, 48 h;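 further: potency means the concentration at half of the fitted maximal effect; 0% = DMSO wells and -100% = cell-free medium wells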
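Viability of IDH1-knockdown HT-1080 fibrosarcoma cells was assessed by CellTiter-Glo after 48 h at 37 °C with titrated compound; concentration-effect curves were classified by fit quality and response size.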
DT40 TDP1 no CPT – qHTS for Inhibitors of human tyrosyl-DNA phosphodiesterase 1 (TDP1): qHTS in cells in absence of CPT; DT40 Tdp1-/- hTDP1 cells, no CPT, ATP luminescence, 48 h; Potency, µM (series often up to 46.2 µM), for inactives: top-dose activity change, negative = growth inhibition, usual class: inhibitors; 420,000 compounds, 15% hits; further: potency means the concentration at half of the fitted maximal effect; nearly all actives have a fitted effect of over 55% in size
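Cells were dispensed at 400 per well, compounds added by pin tool, plates incubated ≥48 hr at 37 °C, then CellTiter-Glo added for 30 min at room temperature before luminescence reading. Line: DT40 Tdp1-/- complemented with hTDP1; camptothecin omitted.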
IL-1B inflam inh – inflammasome signaling inhibition, IL-1 beta readout | THP-1 LPS/ATP IL-1B secretion, AlphaLISA, 16 h; hits give low values | activity change, % at 57.5 µM | 360,000 compounds, 4.7% hits; in the data active means activity change below about -50%; inconclusive means mostly about -30% to -49%
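THP-1 cells pretreated 1 hr with compounds (up to 57.5 uM final), then stimulated with LPS (250 ng/mL final) plus ATP (1.25 mM final); secreted IL-1B measured by AlphaLISA after 16 hr, decreased signal indicating inhibition.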
DT40 TDP1 CPT – growth inhibition of DT40 Tdp1-/-;hTDP1 cells with camptothecin (screen for TDP1 inhibitors). chicken DT40 Tdp1-/-;hTDP1 cells + 20 nM CPT, ATP luminescence, 48 h. Potency, µM (top dose mostly 46.2 µM), without a hit: at the top dose activity change, negative = growth inhibition, usual class: inhibitors. 420,000 compounds, 12% hits. AID 686979; further: potency means the concentration at half of the fitted maximal effect; nearly all actives have a fitted effect of over 55% in size
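Chicken DT40 Tdp1-/- cells stably complemented with human TDP1 were seeded at 400 cells/well in medium containing 20 nM camptothecin, exposed to pin-transferred compounds, and grown at 37 °C for at least 48 hr. Viability was read as ATP luminescence.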
HT1080-NT tox – kills 2HG-producing HT-1080-NT fibrosarcoma cells | HT-1080-NT fibrosarcoma viability, CellTiter-Glo ATP luminescence, 48 h | Potency, µM (top dose mostly 46.1 µM), without a hit: top-dose activity, negative = less viability, usual class: cytotoxic | 360,000 compounds, 1.6% hits | AID 686970;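 further: NT is the 2HG producing partner of a matched IDH1 knockdown line; potency means the concentration at half of the fitted maximal effect; 0% = DMSO-treated cells and -100% = media-only wells without cells; nearly all actives have a fitted effect of over 55% in size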
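A 48-hour cytotoxicity screen used HT-1080-NT cells plated 2 hours before compound delivery. ATP-based CellTiter-Glo luminescence measured viability, normalized to DMSO and no-cell controls.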
An asterisk follows results filed as active; ? = inconclusive; . = no result given; [ ] = another dose, or the depositor's remark. Compounds with a hit are over-represented: about 19% of the library has one in this group of screens. Unless noted, the call rests on the fitted dose curve; in most records, active means well fitted curve in the direction sought with a large enough effect; inconclusive means small, poorly fitted or top-dose-only effect, or another doubt; inactive means no such curve, though single readings can be large; an effect the other way counts as inactive or inconclusive. Unless noted, on the % scale 0 is the no-effect control and ±100 the full control effect.

SMILES	HT1080 IDH1KD tx	DT40 TDP1 no CPT	IL-1B inflam inh	DT40 TDP1 CPT	HT1080-NT tox
CC(C)Nc1ccc(Nc2ccnc3cc4ccccc4cc23)cc1	5.2µM*	7.3µM*	-107*	8.2µM*	?
COc1ccccc1N1CCN(C2CCN(S(=O)(=O)c3ccc4ccccc4c3)CC2)CC1	0%	?	-62*	?	-3%
C[C@H](O)[C@@H]1CN2CCc3c([nH]c4ccc(-c5ccc6c(c5)OCO6)cc34)[C@@H]2C[C@@H]1N(C)C(=O)Nc1cc(Cl)cc(Cl)c1	7.3µM*	3.3µM*	-16	4.1µM*	9.2µM*
OC(CNC1CCCc2ccccc21)COc1ccc2ccccc2c1 (stereo unspecified)	-17%	21µM*	-11	?	-25%
COc1cc(C(=O)OCC(=O)Nc2ccc(SC(F)F)cc2)cc(OC)c1OC	1%	?	-4	?	-7%
c1ccc2c(CCc3ccncc3)cccc2c1	-3%	-16%	-88*	-16%	-5%
Cc1ccc(S(=O)(=O)N2CCCc3ccccc32)cc1	?	?	32	-24%	-16%
O=C(CN(c1ccccc1)S(=O)(=O)c1ccccc1)Nc1ccccc1C(=O)NCc1ccco1	-5%	16µM*	0	?	-2%
COc1ccc(C(=O)N2CCC3(CC2)CCN(c2cccc(-c4ccccc4)c2)CC3)cc1	.	0.23µM*	.	0.12µM*	.
COc1ccccc1CNC(=O)C1CC2Cn3c(nc4cc(Cl)c(Cl)cc43)C2N1C (stereo unspecified)	-19%	23µM*	?	?	?
COc1ccc(C(=O)N2CC3(C)CC2CC(C)(C)C3)cc1 (stereo unspecified)	-2%	?	-28	?	-7%
Cc1ccc(NC(=O)c2cccc(Cl)c2)nc1	-2%	-26%	-7	-25%	-2%
CCCOc1ccc(F)cc1-c1cc(C(=O)Nc2cc(OC)c(OC)c(OC)c2)[nH]n1	?	15µM*	-11	8.2µM*	?
C/C(=N\NC(=O)c1ccccc1O)c1ccc(Br)s1	15µM*	?	-10	15µM*	?
O=C(/C=C/c1ccco1)NC(=S)Nc1ccccc1N1CCOCC1	4%	?	5	-24%	4%
CC(C)(CNC(=O)COc1ccccc1Cc1ccccc1)N1CCOCC1	-17%	?	-59*	?	-16%
Cc1cc(C(=O)CSc2nnc(-c3ccc(Cl)cc3)n2CC2CCCO2)c(C)n1C (stereo unspecified)	-7%	23µM*	-2	12µM*	0%
CC(NC(=O)CSc1nnc2n1CCCCC2)c1ccccc1Cl (stereo unspecified)	-2%	17%	-1	2%	-1%
COc1ccc(CNC(=O)COC(=O)c2nc3nc(C)cc(C)n3n2)cc1	18%	3%	30	3%	4%
O=C(C[C@@H]1C/C=C/CC[C@@H](Cc2ccc(F)cc2)C(=O)OCCNC1=O)N[C@H](CO)Cc1ccccc1	1%	?	18	?	-3%
Cc1nc2ccccn2c1C(=O)N/N=C/c1ccccc1	-2%	8%	1	16%	-1%
COc1ccc(OC)c(NC(=O)COC(=O)c2n[nH]c3ccccc23)c1	0%	16µM*	-3	21µM*	3%[9.24 µM]
